# KKLEB cytotox: reduces viability of KKLEB cystic fibrosis airway cells. hit rate 0.36% among 360,000. activity change (cytotoxicity), % at 5 µM. KKLEB CF airway cells viability, ATPlite luminescence, overnight; active compounds read low; cells stimulated with P. aeruginosa culture filtrate. AID 602141;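 active = corrected activity change at or below -50% at 5 µM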
# Peg3 prom inh-1: reduces Peg3 promoter-driven luciferase expression in HeLa | hit rate 1.7% among 360,000 | inhibition, % at 20 µM | AID 588405 | HeLa PEG-Prom luciferase reporter, luminescence, overnight;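 active = inhibition of at least 50% at 20 µM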
# TWEAK Fn14 block: inhibitors of TWEAK-Fn14 interaction signaling; inhibition, % at 10 µM; hit rate 2% among 360,000; TWEAK-stimulated Fn14 reporter cells, luciferase luminescence, 8 h; in the data active = inhibition above about 50%
# HIF-2a block: blocks HIF-2a reporter activity; AID 624352; hit rate 0.72% among 360,000; inhibition, % at 18.8 µM; 786-0 RCC cells HIF-2a reporter, luciferase luminescence, overnight;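 active = inhibition of the luminescence signal of 40% or more relative to plate controls, in a single-dose primary screen at 18.75 µM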
# CF NFkB inh: blocks PAF-induced NF-kB reporter in cystic fibrosis cells; AID 588850; inhibition, % at 5 µM; hit rate 0.86% among 360,000; KKLEB NF-kB-GFP reporter, GFP fluorescence overnight;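 active = at least 50% inhibition at 5 µM, scaled per plate between neutral and stimulator controls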;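 note: PAF is a Pseudomonas aeruginosa culture filtrate used as stimulus; plate controls were PAF-stimulated DMSO wells for no effect and unstimulated DMSO wells for full effect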
# TROY signal inh: TROY signaling inhibition; Q293 LMP1-TROYcd NF-kB luciferase reporter, 4 h; inhibition, % at 10 µM; hit rate 0.98% among 360,000; AID 1347056;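 active = compounds whose plate-normalised and pattern-corrected inhibition of the luciferase reporter signal at the single screening dose is 50% or more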
# Peg3 prom inh-2: confirmation of Peg3 promoter inhibitors; hit rate 84% among 1,300; HeLa PEG-Prom luciferase reporter, luminescence, overnight; inhibition, % at 20 µM; shares compounds with Peg3 prom inh-1;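 active = at 20 µM dose, 40% or more inhibition averaged across four replicates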
# * hit, by the source's call; x = no result shown. Hits are enriched below; roughly 4% of the tested compounds scored in any of these assays.
SMILES,KKLEB cytotox,Peg3 prom inh-1,TWEAK Fn14 block,HIF-2a block,CF NFkB inh,TROY signal inh,Peg3 prom inh-2
COc1cccc2c(SCC(=O)N/N=C/c3ccc(O)c(O)c3)cc(C)nc12,-11,22,22,0,16,8,x
CCC(C)NCCOCCOc1ccc(Cl)c2ccccc12 (centres undefined),-32,102*,-35,10,29,-51,98*
Cc1cc(/C=N/Nc2ncnc(N)c2[N+](=O)[O-])c(C)n1-c1ccccc1,-50*,92*,98*,59*,-14,83*,84*
Cc1nc(SCCc2nc3ccccc3[nH]2)c2oc3ccccc3c2n1,12,-7,-9,-8,-10,-17,x
COC(=O)C[C@@H]1OC[C@H](C)N1S(=O)(=O)c1ccc(C)cc1,x,x,x,4,x,x,x
O=C1C(Cl)=C(Nc2ccccc2)C(=O)c2ccccc21,-83*,102*,44,97*,93*,70*,98*
Cc1ccccc1NC(=O)Nc1nc(C(N)C2CCCCC2)cs1 (centres undefined),-14,86*,-52,2,18,-3,81*
COc1cc(-c2cc(=O)c3ccc(O)cc3o2)cc(OC)c1OC,-12,-2,-15,-22,23,-6,x
Cc1sc2ncnc(Nc3ccccc3)c2c1C,2,-25,2,-55,2,-9,x
CC(C)N1C/C(=C/c2ccsc2)C(=O)/C(=C/c2ccsc2)C1,8,103*,14,29,-54,18,35
Cc1cccc2c(SCC(N)=O)nc(-c3ccccc3)nc12,0,51*,-12,10,-4,-14,33
COc1cc(C2c3cc4c(cc3CC3COC(=O)N32)OCO4)cc(OC)c1OC (centres undefined),-13,-26,-5,11,30,21,x
COc1cc(OC)nc(Nc2nc(C(N)Cc3ccc(Cl)cc3)cs2)n1 (centres undefined),-11,99*,-37,7,12,-10,x
CCOC(=O)c1ccc(N2CCOCC2)c(NC(=O)c2ccc3c(c2)OCO3)c1,-8,17,9,13,0,-7,x
COc1ccc(/C=C/C(=O)c2ccc3c4c(cccc24)CC3)cc1,-42,25,-9,-28,16,-20,x
CCOCCOC(=O)c1[nH]c2c(c1C)C(=O)CC(c1ccc(OC)c(OC)c1)C2 (centres undefined),8,21,21,0,21,7,x
CCn1c2ccccc2c2cc([N+](=O)[O-])ccc21,11,2,-2,12,2,-16,x
Cc1ccc(-n2c(O)c(/C=N/Nc3ccc(S(=O)(=O)N4CCOCC4)cc3[N+](=O)[O-])c3ccccc3c2=O)c(C)c1,-50,38,82*,4,43,42,x
CCN(Cc1ccccc1)S(=O)(=O)c1ccc(C(=O)N(CCCN(C)C)c2nc3cc4c(cc3s2)OCO4)cc1,0,87*,-10,3,-11,-9,99*
N=c1n(CC(=O)c2ccc([N+](=O)[O-])cc2)c2ccccc2n1Cc1ccc(Cl)cc1,-36,109*,2,10,7,3,97*
CCCCN(C(=O)c1ccc(NC2CC2)c([N+](=O)[O-])c1)c1c(N)n(CC(C)C)c(=O)[nH]c1=O,11,4,-3,-6,-7,-4,x
O=C1/C(=C\c2cccc(O)c2O)SC(=S)N1Cc1ccccc1,2,66*,33,3,-18,16,62*
CC(/C=N\Nc1nnc2c(n1)[nH]c1c(C)cccc12)=C\c1ccco1,-36,65*,-40,-98,19,16,14
COc1ccc(-c2cc(C(=O)N(C)CC(=O)Nc3ccccc3Br)c3ccccc3n2)cc1OC,-26,54*,14,-1,21,4,27
Cc1cc(C)cc(NC(=O)C2CCN(S(=O)(=O)c3ccc4c(c3)NC(=O)C(C)S4)CC2)c1 (centres undefined),0,42,-2,10,16,26,x
SMILES,KKLEB cytotox,Peg3 prom inh-1,TWEAK Fn14 block,HIF-2a block,CF NFkB inh,TROY signal inh,Peg3 prom inh-2
CC1(C)CC1C(=O)Nc1ccc([N+](=O)[O-])cc1Br (centres undefined),-4,-14,4,-13,9,-16,x
COc1ccc(N=CC2=C(O)c3ccccc3C2=O)cc1,-51*,75*,98*,7,-10,74*,-3
CCCCCCCCCC[N+](C)(C)CC/C=C1/c2ccccc2Sc2ccc(Cl)cc21,-21,108*,5,49*,23,-41,100*
Cc1ccc(/C=C2\CCC(C3CCCC3)C2=O)cc1 (centres undefined),5,-265,45,-264,8,11,x
CC1(Cc2cc(Cl)ccc2C(F)(F)F)C(=O)Nc2ccc(OC(F)(F)F)cc21 (centres undefined),-1,52*,11,10,-13,20,13
Cc1ccc(S(=O)(=O)Nc2ccc(Br)cc2C(NCC(=O)O)c2ccccc2)cc1 (centres undefined),8,10,12,20,24,0,x
COc1ccc(/C=C(/NC(=O)c2ccccc2OC)C(=O)Nc2ccc(C(=O)O)cc2)cc1,-6,10,7,5,-5,1,x
CCc1ccc(Oc2coc3cc(OCC(=O)Nc4cc(C)ccc4C)ccc3c2=O)cc1,-20,54*,-71,5,14,11,43*
O=[N+]([O-])c1ccc(-c2nc(Nc3cccc(O)c3)c3ccccc3n2)cc1,-13,81*,80*,-40,-24,82*,91*
C=CCN(c1ccccc1)S(=O)(=O)c1cccc(C(=O)Nc2nc3ccccc3[nH]2)c1,0,10,54*,6,12,15,x
COc1ccc(-c2csc(NC(=O)C3COc4ccccc4O3)n2)cc1OC (centres undefined),-16,66*,43,-3,28,43,40
Cc1ccc(C(=O)N/C(=C\c2ccc(-c3cccc([N+](=O)[O-])c3)o2)C(=O)NCCCN(C)C)cc1,-12,87*,-20,-10,16,5,93*
CCCCC1C(=O)N(c2ccccc2)N(c2ccc(O)cc2)C1=O (centres undefined),29,101*,84*,95*,82*,55*,74*
Cc1onc(-c2c(F)cccc2Cl)c1C(=O)Nc1cccc(S(=O)(=O)N2CCOCC2)c1,12,16,-4,7,-4,9,x
Cc1ccc(C(C(=O)NCC2CCCO2)N(C(=O)c2snc(C(N)=O)c2N)c2ccccc2F)o1 (centres undefined),5,9,17,0,-11,-36,x
O=C(N/N=C/c1ccc(-c2ccccc2Cl)o1)c1ccccc1,-6,-162,-24,-235,-16,-17,x
CC(=O)OC1CCC2C3CCC4OC(=O)CCC4C3CCC12C (centres undefined),12,4,-4,-10,-23,7,x
CC(C)(C)n1nnnc1C(c1cc2ccccc2o1)N(CCC#N)Cc1ccccc1 (centres undefined),x,x,24,4,x,7,x

# Bioassay records (PubChem)
